# Results published in PubChem BioAssay (EPA / NIEHS).
# Activity calls are given as the source filed them. Rule for the calls: active = hit-call score of the fitted dose curve at least 0.9, where 1 is the maximum; inactive = score below 0.9.
# Assays:
# [1] = APR_HepG2_P-H2AX_72hr: Apredica 72-hour HepG2 Assay for H2AX Phosphorylation (AID 2282916); settings: imaging, actives raise or lower the signal;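 note: phospho-histone H2A.x immunostain intensity per cell marking DNA damage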
# Method in brief: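 Phospho-histone H2A.x immunofluorescence, multiplexed with Hoechst and c-Jun, quantified by high-content imaging. Compounds applied to HepG2 for 72 h across ten concentrations (0.39–200 uM, 0.5% DMSO), in duplicate; DMSO baseline.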
# [2] = APR_HepG2_MitoMembPot_72hr: Apredica 72-hour HepG2 Assay for Mitochondrial Membrane Potential (AID 2282917); settings: imaging, actives raise or lower the signal
# Method in brief: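 HepG2 cells dosed 72 hr with compound at 0.39–200 uM in duplicate, 0.5% v/v DMSO final. Mitochondria stained with 250 nM MitoTracker Red CMXRos for 30 min before formaldehyde fixation, imaged by high-content fluorescence; bidirectional fit versus DMSO.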
# [3] = APR_HepG2_MitoticArrest_72hr: Apredica 72-hour HepG2 Assay for Mitotic Arrest (AID 2282918); settings: high-content imaging, actives raise or lower the signal
# Method in brief: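 Mitotic arrest in HepG2 is scored from phospho-histone H3 staining after 72 hr dosing across 0.39–200 uM, with DMSO at 0.5% v/v. Nuclei are identified by Hoechst 33342 and fluorescence intensity is quantified per cell.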
# [4] = APR_HepG2_MicrotubuleCSK_72hr: Apredica 72-hour HepG2 Assay for Microtubule CSK Stabilty (AID 2282919); settings: HepG2 microtubule cytoskeleton, high-content imaging, actives raise or lower the signal
# Method in brief: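 HepG2, 72 hr cmpd exposure, 0.39–200 uM (10 pts, duplicate), 0.5% DMSO. 3.7% formaldehyde fix, 0.5% Triton perm, anti-alpha-tubulin/Cy5 plus Hoechst. HCS fluorescence intensity; bidirectional fit vs DMSO baseline; taxol as positive control.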
# [5] = APR_HepG2_P-H2AX_24hr: Apredica 24-hour HepG2 Assay for H2AX Phosphorylation (AID 2282920); settings: high-content imaging, actives raise or lower the signal
# Method in brief: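 Signal comes from a FITC-labeled secondary detecting phospho-histone H2A.x in fixed HepG2 cells, quantified by automated imaging at 20x. Dosing ran 24 hr across 0.39–200 uM with 0.5% v/v DMSO.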
# [6] = APR_HepG2_StressKinase_72hr: Apredica 72-hour HepG2 Assay for Stress Kinase (AID 2282921); settings: HepG2 stress kinase (phospho-c-Jun) imaging, actives raise or lower the signal
# Method in brief: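 Stress kinase signal is phospho-c-Jun immunofluorescence (1:500 primary, Cy3 secondary) in fixed, permeabilized human HepG2 cells imaged at 20x. Exposure lasted 72 hr over ten concentrations from 0.39 to 200 uM, 0.5% DMSO, in duplicate. Bidirectional fit versus DMSO.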
# [7] = APR_HepG2_StressKinase_24hr: Apredica 24-hour HepG2 Assay for Stress Kinase (AID 2282922); settings: HepG2 stress kinase (phospho-c-Jun) imaging, actives raise or lower the signal
# Method in brief: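 Read-out: phospho-c-Jun immunofluorescence (Cy3 secondary) quantified by high-content imaging at 20x, nuclei defined by Hoechst 33342. Human HepG2 liver cells dosed 24 hr, 0.39–200 uM, DMSO 0.5% v/v; gain or loss of signal fitted relative to DMSO.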
# [8] = APR_HepG2_p53Act_72hr: Apredica 72-hour HepG2 Assay for p53 Activation (AID 2282923); settings: high-content imaging, actives raise or lower the signal;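 note: average cellular p53 protein immunofluorescence intensity in HepG2 cells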
# Method in brief: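 After 72 h with compound (ten points, 0.39 to 200 uM, final DMSO 0.5% v/v), fixed HepG2 cells were labelled with sheep anti-p53 and Hoechst 33342 and imaged; gain or loss versus DMSO scored.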
# [9] = APR_HepG2_MitoMass_72hr: Apredica 72-hour HepG2 Assay for Mitochondrial Mass (AID 2282924); settings: high-content imaging, actives raise or lower the signal;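 note: MitoTracker Red CMXRos stain intensity per cell imaged as mitochondrial mass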
# Method in brief: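 Read-out: MitoTracker Red fluorescence intensity from automated imaging (20x, six fields per well) in human HepG2 liver cells. Dosing ran 72 hr, 0.39–200 uM, 0.5% DMSO; bidirectional curve fitting versus DMSO baseline.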
# [10] = APR_HepG2_NuclearSize_72hr: Apredica 72-hour HepG2 Assay for Nuclear Size (AID 2282925); settings: high-content imaging, actives raise or lower the signal
# Method in brief: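 Read-out: nuclear diameter from Hoechst 33342 images (ArrayScan, 20x, six fields/well), via cell-cycle image analysis. HepG2 were dosed 0.39–200 uM for 72 hr in 0.5% DMSO. Bidirectional fit relative to DMSO.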
# [11] = ATG_CRE_CIS: Attagene CIS-FACTORIAL HepG2 Assay for human cAMP Responsive Element (CRE) binding protein 3 (AID 2282926); settings: HepG2 CRE cis-reporter, Attagene multiplexed mRNA; actives raise or lower the signal
# Method in brief: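 Cells carrying cis-regulated reporter constructs respond through their own endogenous factors. After 24 h treatment, RNA is reverse-transcribed, amplified, labelled and sized by capillary electrophoresis; up- and down-regulation are both scored against vehicle.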
# [12] = target: CCAAT/enhancer-binding protein beta (Homo sapiens) (UniProt P17676); experiment: ATG_C_EBP_CIS: Attagene CIS-FACTORIAL HepG2 Assay for human CCAAT/Enhancer Binding Protein (C/EBP) beta (AID 2282927); settings: HepG2 Attagene cis-factorial transcription factor reporter; actives raise or lower the signal
# CCAAT/enhancer-binding protein beta (Homo sapiens), sequence (P17676 whole entry, looked up): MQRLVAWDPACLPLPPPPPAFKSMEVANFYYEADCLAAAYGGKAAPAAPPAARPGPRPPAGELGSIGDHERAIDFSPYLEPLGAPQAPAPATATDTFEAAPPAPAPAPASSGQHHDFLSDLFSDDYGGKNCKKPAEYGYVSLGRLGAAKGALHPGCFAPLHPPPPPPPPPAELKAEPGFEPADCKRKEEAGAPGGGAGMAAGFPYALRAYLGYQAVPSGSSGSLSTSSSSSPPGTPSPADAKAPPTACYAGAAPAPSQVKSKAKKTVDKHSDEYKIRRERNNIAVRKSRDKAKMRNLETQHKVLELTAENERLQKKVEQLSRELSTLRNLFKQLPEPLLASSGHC
# Method in brief: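 HepG2 transiently transfected with multiplexed reporter units under cis-regulatory promoters reporting endogenous C/EBPb activity. After 24 h exposure, reporter mRNA assayed by RT-PCR, fluorescent labelling, HpaI digestion and capillary electrophoresis; bidirectional fitting versus DMSO.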
# [13] = ATG_CMV_CIS: Attagene CIS-FACTORIAL HepG2 Assay for human CMV (Internal Marker) (AID 2282928); settings: HepG2 CMV promoter reporter, transcription factor profiling; actives raise or lower the signal;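 note: endpoint acts as a background internal control marker rather than a target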
# Method in brief: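 Readout: fluorescent reporter cDNA fragments separated by capillary electrophoresis after RT-PCR and HpaI cut. Cells: HepG2 carrying transfected cis-promoter reporter constructs, dosed 24 h. Endpoint serves as background internal-marker control, fit bidirectionally versus DMSO.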
# [14] = ATG_DR4_LXR_CIS: Attagene CIS-FACTORIAL HepG2 Assay for human Liver X Receptor (LXR), DR4 submotif (AID 2282929); settings: HepG2 Attagene DR4 cis-reporter, mRNA transcription; actives raise or lower the signal
# Method in brief: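 DR4 cis-reporter in HepG2, 24 h exposure. Detection: RT-PCR, 6-FAM labelling, CE fragment analysis. Endpoint fitted bidirectionally, DMSO = baseline.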
# [15] = target: Aryl hydrocarbon receptor (Homo sapiens) (UniProt P35869); experiment: ATG_Ahr_CIS: Attagene CIS-FACTORIAL HepG2 Assay for human Aryl Hydrocarbon Receptor (Ahr) (AID 2282930); settings: HepG2 AhR cis-factorial reporter transcription; actives raise or lower the signal
# Aryl hydrocarbon receptor (Homo sapiens), sequence (P35869 whole entry, looked up): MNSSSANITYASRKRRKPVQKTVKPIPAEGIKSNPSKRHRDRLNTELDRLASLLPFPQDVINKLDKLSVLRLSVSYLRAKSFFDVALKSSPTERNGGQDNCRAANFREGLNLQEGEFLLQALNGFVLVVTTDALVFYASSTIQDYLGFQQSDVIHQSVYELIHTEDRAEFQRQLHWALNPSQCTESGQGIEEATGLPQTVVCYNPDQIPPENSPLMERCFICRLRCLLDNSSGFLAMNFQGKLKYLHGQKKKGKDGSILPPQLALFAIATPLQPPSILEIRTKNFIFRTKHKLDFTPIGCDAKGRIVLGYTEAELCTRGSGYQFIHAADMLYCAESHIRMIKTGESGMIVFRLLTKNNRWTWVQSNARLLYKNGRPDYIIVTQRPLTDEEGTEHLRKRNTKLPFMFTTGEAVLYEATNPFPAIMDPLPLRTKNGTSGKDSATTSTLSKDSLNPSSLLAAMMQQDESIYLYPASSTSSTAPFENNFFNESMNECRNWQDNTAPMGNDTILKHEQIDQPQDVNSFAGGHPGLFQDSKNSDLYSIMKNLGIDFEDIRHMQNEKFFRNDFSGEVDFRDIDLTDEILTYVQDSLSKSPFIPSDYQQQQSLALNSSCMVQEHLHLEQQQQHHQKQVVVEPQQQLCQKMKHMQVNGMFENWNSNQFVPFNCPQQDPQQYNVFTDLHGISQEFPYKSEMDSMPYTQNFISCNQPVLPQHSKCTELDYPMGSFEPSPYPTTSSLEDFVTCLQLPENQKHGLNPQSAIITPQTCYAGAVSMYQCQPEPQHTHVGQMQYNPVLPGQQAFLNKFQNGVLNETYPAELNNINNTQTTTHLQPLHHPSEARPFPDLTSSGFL
# Method in brief: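 HepG2 cells transiently transfected with cis-element-driven multiplexed reporter units; endogenous AhR activity read as reporter mRNA 24 h after dosing, via RT-PCR, 6-FAM labelling, HpaI digestion and capillary electrophoresis. Bidirectional fit relative to DMSO.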
# [16] = ATG_AP_1_CIS: Attagene CIS-FACTORIAL HepG2 Assay for human Activator Protein 1 (AP-1) (AID 2282931); settings: HepG2 Attagene cis-factorial AP-1 reporter mRNA; actives raise or lower the signal
# Method in brief: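 Cis-regulated reporter units transiently expressed in HepG2 report endogenous transcription-factor activity. Signal: reporter mRNA at 24 h, via RT-PCR and fluorescent capillary electrophoresis. Endpoint derived by bidirectional fitting, DMSO as negative control.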
# [17] = ATG_AP_2_CIS: Attagene CIS-FACTORIAL HepG2 Assay for human Activator Protein 2 (AP-2) (AID 2282932); settings: HepG2 AP-2 cis-reporter, Attagene transcription factor profiling; actives raise or lower the signal
# Method in brief: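 Liver-derived HepG2 line, cis-reporter system measuring endogenous factors; 24 h dosing; reporter mRNA detected by fluorescent RT-PCR and capillary electrophoresis.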
# [18] = target: Retinoic acid receptor alpha (Homo sapiens) (UniProt P10276); experiment: ATG_DR5_RAR_CIS: Attagene CIS-FACTORIAL HepG2 Assay for human Retinoic Acid Receptor Alpha (RARE), DR5 submotif (AID 2282934); settings: HepG2 Attagene cis-factorial RARE DR5 reporter, mRNA; actives raise or lower the signal
# Retinoic acid receptor alpha (Homo sapiens), sequence (P10276 whole entry, looked up): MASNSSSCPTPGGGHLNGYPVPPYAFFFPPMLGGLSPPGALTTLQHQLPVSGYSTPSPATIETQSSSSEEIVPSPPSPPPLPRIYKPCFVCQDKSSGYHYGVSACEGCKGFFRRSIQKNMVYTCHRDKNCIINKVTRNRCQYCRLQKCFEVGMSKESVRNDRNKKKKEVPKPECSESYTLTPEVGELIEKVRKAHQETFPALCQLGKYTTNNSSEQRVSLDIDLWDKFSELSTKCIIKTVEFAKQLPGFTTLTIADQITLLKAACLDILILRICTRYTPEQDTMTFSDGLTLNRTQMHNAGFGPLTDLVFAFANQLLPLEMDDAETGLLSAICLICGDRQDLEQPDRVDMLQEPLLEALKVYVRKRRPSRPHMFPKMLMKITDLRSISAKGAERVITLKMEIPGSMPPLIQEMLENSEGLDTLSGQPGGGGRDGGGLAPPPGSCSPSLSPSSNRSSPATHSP
# Method in brief: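 HepG2 cells transiently transfected with multiplexed reporter units; DR5 cis-element drives reporter through endogenous transcription factors. After 24 h dosing, reporter mRNA quantified by RT-PCR, fluorescent labeling, HpaI digestion and capillary electrophoresis; bidirectional fitting versus DMSO.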
# [19] = target: Transcription factor E2F1 (Homo sapiens) (UniProt Q01094); experiment: ATG_E2F_CIS: Attagene CIS-FACTORIAL HepG2 Assay for human E2F Transcription Factor 1 (AID 2282935); settings: HepG2 Attagene cis-reporter, E2F reporter RNA transcripts; actives raise or lower the signal
# Transcription factor E2F1 (Homo sapiens), sequence (Q01094 whole entry, looked up): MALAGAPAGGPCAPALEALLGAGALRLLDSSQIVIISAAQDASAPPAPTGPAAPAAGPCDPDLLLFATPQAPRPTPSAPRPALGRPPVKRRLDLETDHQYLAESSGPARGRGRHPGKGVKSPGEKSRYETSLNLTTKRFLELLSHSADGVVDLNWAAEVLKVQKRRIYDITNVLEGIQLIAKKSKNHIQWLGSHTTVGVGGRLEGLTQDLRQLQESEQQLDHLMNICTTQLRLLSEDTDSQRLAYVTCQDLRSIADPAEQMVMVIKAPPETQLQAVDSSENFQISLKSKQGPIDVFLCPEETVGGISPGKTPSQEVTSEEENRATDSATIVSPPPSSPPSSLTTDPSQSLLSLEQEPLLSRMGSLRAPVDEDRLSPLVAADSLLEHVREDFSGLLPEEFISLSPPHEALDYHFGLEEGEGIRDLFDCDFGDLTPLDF
# Method in brief: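 Liver-derived HepG2 cells expressing transfected promoter-driven reporter units received test chemical for 24 hours. Signal gains or losses were fitted bidirectionally against DMSO.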
# [20] = ATG_BRE_CIS: Attagene CIS-FACTORIAL HepG2 Assay for human Bone Morphogenetic Protein (BMP) Response Element (BRE) (AID 2282933); settings: HepG2 BMP response element reporter, Attagene transcription factor profiling; actives raise or lower the signal
# Method in brief: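 Read-out: reporter mRNA induction quantified by RT-PCR and capillary electrophoresis after 24 h chemical exposure of transfected HepG2 cells. Endogenous factor activity on the BMP response element; gain or loss fitted against DMSO baseline.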
compound,measurement,setting,value
Nc1ccc(Cc2ccc(N)cc2)cc1,outcome,[1],inactive
same,outcome,[2],inactive
same,outcome,[3],inactive
same,outcome,[4],inactive
same,outcome,[5],inactive
same,outcome,[6],inactive
same,outcome,[7],inactive
same,outcome,[8],inactive
same,outcome,[9],inactive
same,outcome,[10],inactive
same,outcome,[11],inactive
same,outcome,[12],inactive
same,outcome,[13],inactive
same,outcome,[14],inactive
same,outcome,[15],inactive
same,outcome,[16],inactive
same,outcome,[17],inactive
same,outcome,[18],inactive
same,outcome,[19],inactive
O=C(Oc1ccc(Br)cc1)N1CCN2CCC1CC2,AC50,[1],101 µM (active)
same,outcome,[2],inactive
same,AC50,[3],106 µM (active)
same,outcome,[4],inactive
same,outcome,[5],inactive
same,outcome,[6],inactive
same,outcome,[7],inactive
same,AC50,[8],103 µM (active)
same,outcome,[9],inactive
same,outcome,[10],inactive
same,outcome,[11],inactive
same,outcome,[12],inactive
same,outcome,[13],inactive
same,outcome,[14],inactive
same,outcome,[15],inactive
same,outcome,[16],inactive
same,outcome,[17],inactive
same,outcome,[18],inactive
same,outcome,[19],inactive
OCCCl,outcome,[1],inactive
same,outcome,[2],inactive
same,outcome,[3],inactive
same,outcome,[4],inactive
same,outcome,[5],inactive
same,outcome,[6],inactive
same,outcome,[7],inactive
same,outcome,[8],inactive
same,outcome,[9],inactive
same,outcome,[10],inactive
same,outcome,[11],inactive
same,outcome,[12],inactive
same,outcome,[13],inactive
same,outcome,[14],inactive
same,outcome,[15],inactive
same,outcome,[16],inactive
same,outcome,[17],inactive
same,outcome,[20],inactive
same,outcome,[18],inactive
same,outcome,[19],inactive
Cc1ccc([N+](=O)[O-])cc1,outcome,[1],inactive
same,outcome,[2],inactive
same,outcome,[3],inactive
same,outcome,[4],inactive
same,outcome,[5],inactive
same,outcome,[6],inactive
same,outcome,[7],inactive
same,outcome,[8],inactive
same,outcome,[9],inactive
same,outcome,[10],inactive
same,outcome,[11],inactive
same,outcome,[12],inactive
same,outcome,[13],inactive
same,outcome,[14],inactive
same,outcome,[15],inactive
same,outcome,[16],inactive
same,outcome,[17],inactive
same,outcome,[20],inactive
same,outcome,[19],inactive
O=[N+]([O-])c1ccc(Oc2ccc(Cl)cc2Cl)cc1,outcome,[1],inactive
same,outcome,[2],inactive
same,AC50,[3],71 µM (active)
same,outcome,[4],inactive
same,outcome,[5],inactive
same,outcome,[6],inactive
same,outcome,[7],inactive
same,outcome,[8],inactive
same,outcome,[9],inactive
same,outcome,[10],inactive
same,outcome,[11],inactive
same,outcome,[12],inactive
same,AC50,[13],100 µM (active)
same,AC50,[15],68.6 µM (active)
same,outcome,[16],inactive
same,outcome,[17],inactive
same,outcome,[19],inactive
Clc1ccc(C(c2ccc(Cl)cc2)C(Cl)Cl)cc1,AC50,[1],104 µM (active)
same,outcome,[2],inactive
same,AC50,[3],68.3 µM (active)
same,AC50,[4],156 µM (active)
same,AC50,[5],108 µM (active)
same,AC50,[6],114 µM (active)
same,outcome,[7],inactive
same,AC50,[8],87.1 µM (active)
same,outcome,[9],inactive
same,outcome,[10],inactive
same,AC50,[11],54.5 µM (active)
same,AC50,[12],54.8 µM (active)
same,AC50,[13],52.9 µM (active)
same,outcome,[15],inactive
same,AC50,[16],50.9 µM (active)
same,AC50,[17],54.5 µM (active)
same,outcome,[19],inactive
Cc1ccc(N)c(N)c1,outcome,[1],inactive
same,outcome,[2],inactive
same,outcome,[3],inactive
same,outcome,[4],inactive
same,outcome,[5],inactive
same,outcome,[6],inactive
same,outcome,[7],inactive
same,outcome,[8],inactive
same,outcome,[9],inactive
same,outcome,[10],inactive
same,outcome,[11],inactive
same,outcome,[12],inactive
same,AC50,[13],33.3 µM (active)
same,AC50,[16],27.5 µM (active)
same,outcome,[17],inactive
same,outcome,[20],inactive
same,outcome,[18],inactive
